Data on 37 molecules can be found in PubChem BioAssay (NCI).

This is part of a sample that, as a whole, favours compounds with a hit. Of some 83,000 tested, about 20% had one in any assay.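 Assay: single dose, 48 h. Readout: percent growth (0 = no net growth; negative = cell death). Active: <10.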 Values without a mark were called inactive. Activity calls are given as the source filed them.

In the first test the test system is HCT-15 colon. In words: NCI-60 one-dose screen, 48 h (100 = growth as untreated, 0 = no growth, -100 = all killed). The note with it: 10 µM unless noted.
With `CCCCCC(=O)OCCC1CCCCC1`, the growth was 107%.

For the molecule `CC(C)OCC(CCl)OC(=O)Nc1ccccc1` (centres undefined), the growth was 108%.

As to `Oc1cccc(CNC2CCCCC2)c1`, the growth was 105%.

Consider `C=CCC(OC(C)=O)c1ccc(OC)c(OC)c1` (centres undefined), for which the growth is 104%.

Regarding `COC1OC(CO)C(OC)C(O)C1O` (centres undefined), the growth was 100%.

`O=S(Cc1ccccc1)/C(=C/NC(=S)Nc1ccccc1)c1ccccc1` (centres undefined): the growth was 106%.

Regarding `Oc1ccc(N=Cc2ccc(OCc3ccccc3)cc2)cc1`, the growth is 96.6%.

As for `CCCCCCCCCCCCCCCCCC(=O)NCCNC(=O)CCCCCCCCCCCCCCCCC`, the growth is 95.1%.

Turning to `O=C1C=C(c2ccccc2)C(O)(c2ccccc2)C1` (centres undefined), the growth was 132%.

Consider `Nc1ncc([N+](=O)[O-])cn1`, for which the growth is 108%.

As for `CCN(C(C)=O)c1ccc([N+](=O)[O-])cc1`, the growth is 109%.

In the case of `C1C[S+]2CC[S+]1CC2`, the growth was 105%.

Regarding `NC(=O)OCCO`, the growth is 108%.

As to `COC1CC(OC(=O)c2ccc([N+](=O)[O-])cc2)C(COC(=O)c2ccc([N+](=O)[O-])cc2)O1` (centres undefined), the growth is 100%.

As to `CC(=O)c1cc(O)ccc1O`, the growth is 107%.

In the case of `Cc1c(Cl)cccc1NC(=S)NC(=O)c1ccccc1`, the growth was 92.6%.

Turning to `Cc1cc(Cl)cc(Cc2cc(Cl)cc(C)c2O)c1O`, the growth is 12.4%.

For `CCCOCc1cn[nH]n1`, the growth was 106%.

For the molecule `Cc1ccc(C(C)C)c(OCC(=O)O)c1`, the growth was 101%.

`OC(CBr)CCBr` (centres undefined): the growth was 97.8%.

As for `CC(CCC#N)(CCC#N)C(=O)c1ccccc1`, the growth is 100%.

On to `CCC(=O)Oc1c(C)cc(O)c2ccccc12`, for which the growth is 91.1%.

Consider `COCC(N)=O`, for which the growth was 100%.

On to `Cc1cc(C)cc(OCC(=O)O)c1`, for which the growth is 94.4%.

For the molecule `CCOC(OCC)C(=O)c1ccccc1`, the growth is 104%.

Regarding `Cc1ccnc(Nc2nc3ccccc3[nH]2)n1`, the growth is 101%.

As for `O=C(NC(=S)N1CC=CCC1)c1ccccc1`, the growth is 102%.

For `COc1cc(OC)c(NC(=O)C(Sc2nc(C)cc(C)c2C#N)c2ccccc2)cc1Cl` (centres undefined), the growth was 97.7%.

In the case of `O=S(=O)(O)c1cccc2cccnc12`, the growth was 117%.

Take `CC(C)(CC(=O)O)CC(=O)O`: the growth is 105%.

Regarding `CC(=O)N(C)N=Nc1ccc(C)cc1`, the growth was 107%.

For the molecule `CC(=O)c1cccs1`, the growth is 99.5%.

In the case of `CSCC[C@@H]1C(=O)N(C)[C@H](C(C)(C)C)N1C(=O)c1ccccc1`, the growth was 113%.

As to `CC1=CC(=Nc2ccc(N(C)C)cc2)C=C(C)C1=O`, the growth was 85.7%.

`OC(CCN1CCCCC1)(c1ccccc1)c1ccccc1`: the growth was 104%.

Take `CCOC(=O)c1ccc(NC(=O)Nc2nccs2)cc1`: the growth is 4.65% (active).

With `O=CNCCc1ccccc1`, the growth is 109%.

For the next test, the system named is HT29 colon. Described as above. To be noted: 10 µM unless noted.
For the molecule `CCCCCC(=O)OCCC1CCCCC1`, the growth is 101%.

In the case of `CC(C)OCC(CCl)OC(=O)Nc1ccccc1` (centres undefined), the growth was 102%.

Regarding `Oc1cccc(CNC2CCCCC2)c1`, the growth was 100%.

Consider `C=CCC(OC(C)=O)c1ccc(OC)c(OC)c1` (centres undefined), for which the growth was 107%.

`COC1OC(CO)C(OC)C(O)C1O` (centres undefined): the growth is 110%.

As for `O=S(Cc1ccccc1)/C(=C/NC(=S)Nc1ccccc1)c1ccccc1` (centres undefined), the growth was 104%.

As for `Oc1ccc(N=Cc2ccc(OCc3ccccc3)cc2)cc1`, the growth is 109%.

For `CCCCCCCCCCCCCCCCCC(=O)NCCNC(=O)CCCCCCCCCCCCCCCCC`, the growth was 49.1%.

Regarding `O=C1C=C(c2ccccc2)C(O)(c2ccccc2)C1` (centres undefined), the growth was 97.8%.

Regarding `Nc1ncc([N+](=O)[O-])cn1`, the growth was 81.2%.

For `CCN(C(C)=O)c1ccc([N+](=O)[O-])cc1`, the growth was 104%.

Consider `C1C[S+]2CC[S+]1CC2`, for which the growth is 98.9%.

For `NC(=O)OCCO`, the growth was 99%.

For the molecule `COC1CC(OC(=O)c2ccc([N+](=O)[O-])cc2)C(COC(=O)c2ccc([N+](=O)[O-])cc2)O1` (centres undefined), the growth is 121%.

As to `CC(=O)c1cc(O)ccc1O`, the growth is 104%.

Regarding `Cc1c(Cl)cccc1NC(=S)NC(=O)c1ccccc1`, the growth is 90.3%.

Regarding `Cc1cc(Cl)cc(Cc2cc(Cl)cc(C)c2O)c1O`, the growth is 98.1%.

In the case of `CCCOCc1cn[nH]n1`, the growth is 105%.

On to `Cc1ccc(C(C)C)c(OCC(=O)O)c1`, for which the growth was 109%.

On to `OC(CBr)CCBr` (centres undefined), for which the growth is 105%.

As for `CC(CCC#N)(CCC#N)C(=O)c1ccccc1`, the growth was 103%.

Regarding `CCC(=O)Oc1c(C)cc(O)c2ccccc12`, the growth was 106%.

Take `COCC(N)=O`: the growth is 102%.

For `Cc1cc(C)cc(OCC(=O)O)c1`, the growth was 119%.

Consider `CCOC(OCC)C(=O)c1ccccc1`, for which the growth was 92.7%.

In the case of `Cc1ccnc(Nc2nc3ccccc3[nH]2)n1`, the growth was 100%.

As for `O=C(NC(=S)N1CC=CCC1)c1ccccc1`, the growth was 100%.

With `COc1cc(OC)c(NC(=O)C(Sc2nc(C)cc(C)c2C#N)c2ccccc2)cc1Cl` (centres undefined), the growth is 107%.

As for `O=S(=O)(O)c1cccc2cccnc12`, the growth is 122%.

As to `CC(C)(CC(=O)O)CC(=O)O`, the growth was 101%.

As for `CC(=O)N(C)N=Nc1ccc(C)cc1`, the growth was 116%.

Regarding `CC(=O)c1cccs1`, the growth was 99.8%.

On to `CSCC[C@@H]1C(=O)N(C)[C@H](C(C)(C)C)N1C(=O)c1ccccc1`, for which the growth is 116%.

Take `CC1=CC(=Nc2ccc(N(C)C)cc2)C=C(C)C1=O`: the growth was 98.6%.

Turning to `OC(CCN1CCCCC1)(c1ccccc1)c1ccccc1`, the growth is 96.1%.

As for `CCOC(=O)c1ccc(NC(=O)Nc2nccs2)cc1`, the growth was -25.6% (active).

Take `O=CNCCc1ccccc1`: the growth is 98.3%.
